Screening data: PubChem, The Scripps Research Institute Molecular Screening Center
In the library only some 1.1% were active in any assay of this set; here they are far more common.
SRC3 inh – SRC3 coactivator transcriptional activity inhibitors, primary screen, cell-based, luminescence; HEK293 GAL4-SRC3 luciferase reporter; inhibition, % at 3.6 µM; 360,000 compounds, 0.17% hits;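 active = inhibition above a per-campaign cutoff, the mean of all compounds plus 3 SD, cut at about 60% in these data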;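 note: 0% = DMSO-treated cells and 100% = gossypol-treated cells at 36 µM; higher means less SRC3-driven luciferase light from the GAL4 reporter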
COUP-TFII inh – NR2F2 transcriptional activity inhibitors, primary screen, cell-based, luciferase reporter, HEK293T, luminescence; AID 686940, 2013; 370,000 compounds, 0.7% hits; inhibition, % at 8.6 µM; HEK293T NGFI-A luciferase reporter;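 active = inhibition above a per-plate cutoff, mean inhibition of test wells between control levels plus 3 SD, cut at about 38% in these data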;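 note: cells cotransfected with COUP-TFII expression vector driving the NGFI-A reporter; 0% = median of COUP-TF2 test wells and 100% = reporter-only cells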
Target sequence (P24468 whole entry, looked up): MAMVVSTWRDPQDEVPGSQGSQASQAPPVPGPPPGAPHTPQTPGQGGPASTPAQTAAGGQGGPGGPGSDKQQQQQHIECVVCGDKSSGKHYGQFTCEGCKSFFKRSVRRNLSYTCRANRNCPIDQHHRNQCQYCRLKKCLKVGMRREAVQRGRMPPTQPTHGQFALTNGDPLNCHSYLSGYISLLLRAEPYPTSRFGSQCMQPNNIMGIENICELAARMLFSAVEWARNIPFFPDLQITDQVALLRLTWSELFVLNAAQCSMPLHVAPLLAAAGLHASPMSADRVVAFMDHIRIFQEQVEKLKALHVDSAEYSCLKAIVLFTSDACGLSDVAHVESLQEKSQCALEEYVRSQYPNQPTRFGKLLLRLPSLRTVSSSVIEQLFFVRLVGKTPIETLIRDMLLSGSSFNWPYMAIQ
GalR3 antag – GalR3 antagonists in HEK293 cells, primary screen, cell-based, fluorescence readout | HEK293 GalR3-CNG cAMP membrane potential fluorescence; galR3 body fused to GalR1 C-terminus | inhibition, % at 3 µM | 360,000 compounds, 0.44% hits;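 active = inhibition above the screen-wide average plus 3 SD, cut at about 13% in these data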;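 note: forskolin and galanin both at EC90 stimulate the cells; cAMP rise reported by CNG channel membrane potential dye signal; 0% = forskolin plus galanin with DMSO and 100% = forskolin alone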
Target sequence (O60755 1-299 limits assumed): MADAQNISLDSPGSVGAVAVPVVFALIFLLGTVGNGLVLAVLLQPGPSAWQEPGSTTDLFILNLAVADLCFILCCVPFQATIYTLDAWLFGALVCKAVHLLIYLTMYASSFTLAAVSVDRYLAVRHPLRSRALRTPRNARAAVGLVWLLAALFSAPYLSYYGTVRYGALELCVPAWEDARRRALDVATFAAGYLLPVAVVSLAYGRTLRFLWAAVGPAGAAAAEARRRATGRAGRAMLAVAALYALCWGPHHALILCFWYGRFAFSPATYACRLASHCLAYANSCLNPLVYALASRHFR
SRC1 inh – SRC1 coactivator transcriptional activity inhibitors, primary screen, cell-based, luminescence; HEK293 GAL4-SRC1 luciferase reporter; AID 588354, 2011; inhibition, % at 3.6 µM; 360,000 compounds, 0.12% hits;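 active = inhibition above the campaign mean plus 3 SD, with each screening campaign given its own cutoff, cut at about 60% in these data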;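 note: 0% = DMSO treated cells and 100% = gossypol at 36 µM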
SRC2 inh – inhibition of GAL4-SRC2 driven luciferase reporter, primary screen, SRC2 inhibitor project, cell-based, luminescence | HEK293 GAL4-SRC2 luciferase reporter | 370,000 compounds, 0.17% hits | Nuclear receptor coactivator 2 (Homo sapiens), Q15596 | inhibition, % at 9 µM;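 active = inhibition above the mean inhibition of all tested compounds plus 3 SD, set per campaign, cut at about 52% in these data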;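 note: 0% = DMSO treated cells and 100% = cells given Gossypol at 36 µM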
NR5A2 inv ag – LRH-1 (NR5A2) inverse agonists, primary screen, cell-based, luminescence, HEK293T, StAR-luciferase reporter. Nuclear receptor subfamily 5 group A member 2 (Homo sapiens), O00482. LRH-1 transfected, 24 h. inhibition, % at 3.6 µM. 360,000 compounds, 0.13% hits. AID 602396, 2012;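 active = inhibition above the mean inhibition of all tested compounds plus 3 SD, cut at about 73% in these data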;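 note: 0% = DMSO wells and 100% = reporter-only cells lacking LRH-1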
Gal4-VP16 ctr – Gal4-VP16 luciferase reporter inhibitors, counter-screen for COUP-TFII antagonist project, cell-based, luminescence, HEK293 | shares compounds with COUP-TFII inh | inhibition, % at 8.5 µM | 2,500 compounds, 25% hits | AID 687007, 2013; in the data active = inhibition above about 13%
NR2F2 inh conf – NR2F2 transcriptional activity inhibitors, confirmation, cell-based, luciferase reporter, HEK293, triplicate | shares compounds with COUP-TFII inh | HEK293 NGFI-A luciferase reporter, luminescence | inhibition, % at 8.5 µM | 2,500 compounds, 45% hits | AID 687008, 2013;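 active = mean inhibition over three repeats above a set limit taken from the earlier primary screen, cut at about 38% in these data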;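 note: 100% = cells given the luciferase reporter alone without the COUP-TF2 vector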
* hit, by the source's call; . = not tested or not shown.

SMILES | SRC3 inh | COUP-TFII inh | GalR3 antag | SRC1 inh | SRC2 inh | NR5A2 inv ag | Gal4-VP16 ctr | NR2F2 inh conf
COc1ccc(NC(=O)N(C)[C@H]2C[C@H]3c4[nH]c5c(-c6cccc(C)c6)cccc5c4CCN3C(=O)[C@H]2[C@H](C)O)cc1 | . | 1.0 | . | . | 17.0 | . | . | .
O=C1C=CC2C3C(=O)N(c4ccccc4)C(=O)C3C1N2Cc1ccccc1 (stereo not drawn) | 13.3 | 60.1* | 7.4 | 22.0 | 74.8* | 24.2 | 16.9* | 5.1
COC(=O)[C@]12C[C@H](CC(=O)N3CCN(C(=O)c4ccco4)CC3)C(=O)N(CCC3=CCCCC3)C1=C[C@H](C(C)C)O[C@@H]2C1CC1 | . | 17.6 | . | . | -6.8 | . | . | .
O=C(OCC12CC3CC(CC(C3)C1)C2)c1ccc(NCc2cc(O)ccc2O)cc1 | 72.7* | 79.7* | 1.8 | 18.3 | 84.6* | 65.1 | 78.9* | 99.4*
CCOc1ccc(-n2c(SCC(=O)Nc3ccc(S(=O)(=O)Nc4cc(C)nc(C)n4)cc3)nnc2-c2ccc(OC)cc2)cc1 | . | -4.5 | . | . | 1.2 | . | . | .
CCCCCN1C=CC(=C2C(=O)c3ccccc3C2=O)C=C1 | 61.3 | 70.0* | -1.9 | 53.0 | 82.9* | 23.7 | 48.1* | 72.9*
Clc1ccc(-c2cc(-c3nnc4sc(Cc5cccs5)nn34)[nH]n2)cc1 | . | 8.7 | . | . | -0.3 | . | . | .
Cc1ccc(NC(=O)C2CCCN(C(=O)c3ccc(Cl)cc3)C2)cc1S(=O)(=O)N1CCOCC1 (stereo not drawn) | 9.5 | 37.6* | 1.6 | 12.1 | -11.8 | 14.9 | -7.2 | 3.0
Cc1ccc2[nH]c3c(NCc4ccccc4)ncnc3c2c1 | . | 48.2* | -1.1 | . | -10.4 | . | -59.1 | -18.3
Clc1ccc(-c2cccs2)nn1 | 18.5 | 5.3 | -2.8 | -6.0 | 0.9 | -0.9 | . | .
Cc1cc2nc(C3CCCN(C(=S)Nc4ccccc4)C3)[nH]c2cc1C (stereo not drawn) | 7.7 | 48.9* | -9.5 | 7.9 | 20.9 | 10.0 | -7.8 | 9.1
CC(C)(C)c1ccc(C(=O)NCCOc2ccccc2F)cc1 | 32.8 | 52.8* | -10.2 | 38.4 | 40.3 | 28.8 | -23.5 | 45.7*
Cc1ccc2nc(-c3ccc(O)c(O)c3)cn2c1 | -122.9 | -39.1 | -3.3 | -114.1 | -63.9 | -125.5 | . | .
Cn1cnc([N+](=O)[O-])c1NC(C)(C)C | 11.3 | 5.4 | 4.4 | -11.4 | -11.0 | -16.6 | . | .
Cc1ccc2nc(NC(=O)CSCC(=O)OCC(=O)c3ccc(Br)cc3)sc2c1 | 36.1 | 40.0* | -2.0 | 2.1 | 44.5 | -0.5 | 67.4* | 48.8*
Cc1ccc(NS(=O)(=O)c2cn(C)c(=O)n(C)c2=O)cc1C | 4.7 | -11.7 | . | 0.6 | -1.0 | 13.2 | . | .
CC(C)(C)CCN1CCC[C@H](NC(=O)COc2ccc(F)c(Cl)c2)C1 | . | 8.0 | . | . | . | . | . | .
CC(C)Cn1c(N)c(C(=O)COC(=O)CC23CC4CC(CC(C4)C2)C3)c(=O)n(C)c1=O | -4.1 | 45.4* | -4.2 | 24.4 | 11.8 | 40.2 | 12.8 | 57.2*
CCCCCCCC/C=C\CCCCCCCC(=O)NCCc1ccc(O)c(O)c1 | 61.8* | 59.2* | 0.0 | 59.9 | 48.5 | 78.5* | -0.1 | 11.2
Cc1nc2cc(-c3ccccc3)sc2c(=O)n1N | 0.9 | 25.1 | -3.1 | -15.6 | 49.1 | -61.7 | . | .
Cc1cc(C(=O)COC(=O)c2cccc(NS(C)(=O)=O)c2)c(C)n1CC1CCCO1 (stereo not drawn) | 38.1 | 71.9* | -4.2 | 47.0 | 8.6 | 39.2 | -26.2 | 57.0*
O=C(Nc1ccc(C(=O)OC2CCCCC2)cc1)c1ccncc1 | 12.2 | 53.0* | -3.9 | -8.9 | 10.0 | 18.1 | -8.2 | 12.9
Cn1c(=O)cc(OCCCC(=O)NCc2ccccn2)c2ccccc21 | 3.3 | -36.4 | -3.8 | 15.2 | -35.1 | 25.1 | . | .
O=C(CSc1ncccc1C(=O)O)Nc1ccc2c(c1)OCCO2 | 18.9 | 55.4* | -8.9 | 14.8 | 47.9 | 50.3 | -6.0 | -3.9
COc1ccc(CC2C(=O)NC(C)C(=O)N(C)C3Cc4ccc(cc4)Oc4cc(ccc4O)CC(C(=O)NC(C)C(=O)NC(C)C(=O)N2C)N(C)C3=O)cc1 (stereo not drawn) | 93.8* | 87.8* | 1.0 | 93.5* | 76.1* | 97.8* | 19.5* | 81.8*
SMILES | SRC3 inh | COUP-TFII inh | GalR3 antag | SRC1 inh | SRC2 inh | NR5A2 inv ag | Gal4-VP16 ctr | NR2F2 inh conf
O=C(c1cc(COc2ccc3ncccc3c2)on1)N1CCC(O)CC1 | -19.3 | 24.0 | -2.5 | -14.6 | -22.5 | -7.4 | . | .
CC(=O)Nc1nc(-c2ccc3c(c2)CCN3S(C)(=O)=O)cs1 | -61.4 | -27.5 | -5.3 | -31.8 | -41.9 | -49.0 | . | .
CC(NC(=O)CCc1nnc(-c2ccc(-c3ccccc3)cc2)o1)c1nccs1 (stereo not drawn) | -10.4 | 48.3* | -5.6 | -20.1 | 66.7* | -46.6 | -0.4 | 15.8
CC(=O)CC1c2ccccc2C=C(c2ccsc2)N1c1ccc(-c2cccs2)cc1 (stereo not drawn) | . | 45.7* | -5.9 | . | 5.7 | 16.1 | -14.5 | -4.0
CC(C)(C)c1ccc(-n2ncc3c2CCCC3NC(=O)CN2CCCC2=O)cc1 (stereo not drawn) | 28.5 | 43.0* | -3.7 | 9.3 | 31.2 | 2.3 | 4.9 | 23.0
OCc1nc2ccccc2n1Cc1ccc(Cl)cc1 | -3.9 | 9.5 | -4.6 | 14.3 | 5.5 | 20.0 | . | .
COc1ccccc1CNC(=O)c1cccc(S(=O)(=O)N2CCN(c3ccc(F)cc3)CC2)c1 | 7.0 | 4.5 | -2.2 | -7.5 | -16.8 | 19.5 | . | .
CN1CCN(c2ccc(NC(=O)COc3ccccc3Cl)cc2)CC1 | 6.4 | -13.6 | 2.9 | -16.3 | -7.7 | 1.5 | . | .
O=C(COC(=O)CCN1C(=O)/C(=C\C=C\c2ccccc2)SC1=S)Nc1cc(F)ccc1F | 23.3 | 42.1* | 0.3 | 15.5 | 42.7 | 7.8 | 52.8* | 63.9*
CC(C)Oc1ccccc1C1Nc2ccccc2C(=O)N1c1ccc2c(c1)OCCO2 (stereo not drawn) | -108.8 | -28.5 | 1.2 | -74.7 | -33.1 | -161.2 | . | .
O=C(Nc1cccc(C(F)(F)F)c1)O[C@@H]1CC[C@@]23CCCN2C(=O)CCC[C@H]3C1 | . | -12.8 | . | . | . | . | . | .
Cc1ccc2nc(-c3ccccc3)cn2c1 | 36.3 | 52.8* | -4.6 | 27.7 | 67.3* | 11.1 | -4.5 | 21.4
O=C(CCc1ccc(S(=O)(=O)NCCc2ccccc2)cc1)N1CCN(Cc2ccc3c(c2)OCO3)CC1 | 19.6 | 55.0* | -3.8 | 19.9 | 22.3 | 30.5 | 10.2 | 32.9
